From PubChem BioAssay (NCATS)
Several values for one entry are separate records, joined by “and”; a condition that tells them apart may be missing. Equal entries are not always repeated. Results filed as inconclusive are left out. The source holds several records for some structures; these can differ, active in one and inactive in another. Activity calls are given as the source filed them. Calls follow the shape of the dose curve; as a rule, active = well fitted curve in the direction sought with a large enough effect; inconclusive = small, poorly fitted or top-dose-only effect, or another doubt; inactive = no such curve, though single readings can be large; an effect the other way counts as inactive or inconclusive.

Tests used:
TAB109 = assay: qHTS profiling for inhibitors of Plasmodium falciparum proliferation (AID 504749); also: nearly all actives have a fitted effect of over 60% in size; also: potency is read from the fitted curve at half-maximal effect; conditions: P. falciparum in erythrocytes, SYBR Green DNA, 72 h; series mostly up to 28.7 µM
How it was run: (§1)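 Readout was DNA-dye fluorescence from lysed cultures, ex 485/em 535 nm. Parasitized red cells had grown 72 h with compound; data scaled between 0.29 uM artemisinin and DMSO wells and corrected using vehicle-only plates.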

TAB113 = assay: as above; conditions: P. falciparum in erythrocytes, SYBR Green DNA, 72 h; series mostly up to 28.7 µM
How it was run: as §1

TAB165 = assay: as above; conditions: P. falciparum in erythrocytes, SYBR Green DNA, 72 h; series mostly up to 28.7 µM
How it was run: as §1

W2 = assay: as above; conditions: P. falciparum in erythrocytes, SYBR Green DNA, 72 h; series mostly up to 28.7 µM
How it was run: as §1

CRL-7250 [1] = assay: Cytotoxic Profiling of Annotated Libraries Using Quantitative High-Throughput Screening (AID 1296008); conditions: Five cell lines viability, CellTiter-Glo ATP luminescence, 48-72 h; max response: active compounds read low; also: nearly all actives have a fitted effect of over 60% in size; also: potency is read from the fitted curve at half-maximal effect; as to max response: % is scaled to controls: 0 for no effect and ±100 for the full control effect
How it was run: (§2)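 Cells exposed to compounds for 48 or 72 hr at 37 degrees Celsius. Viability read as ATP-coupled luminescence with CellTiter-Glo after 10 min at room temperature.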

HEK293 = assay: as above; conditions: Five cell lines viability, CellTiter-Glo ATP luminescence, 48-72 h; max response: active compounds read low
How it was run: as §2

HaCat [2] = assay: as above; conditions: Five cell lines viability, CellTiter-Glo ATP luminescence, 48-72 h; max response: active compounds read low
How it was run: as §2

KB-3-1 = assay: as above; conditions: Five cell lines viability, CellTiter-Glo ATP luminescence, 48-72 h; max response: active compounds read low
How it was run: as §2

NIH3T3 [3] = assay: as above; conditions: Five cell lines viability, CellTiter-Glo ATP luminescence, 48-72 h; max response: active compounds read low
How it was run: as §2

CRL-7250 [4] = assay: qHTS assay to identify novel small-molecules to repurpose for Merkel cell carcinoma treatment (AID 1296009); conditions: MCC and control cell lines, CellTiter-Glo viability, 72 h; at 44.8 µM (top of the series) unless noted; also: nearly all actives have a fitted effect of over 60% in size; also: potency is read from the fitted curve at half-maximal effect
How it was run: (§3)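 Cells were incubated with compound for 72 hr at 37 degree celsius before CellTiter-Glo addition. Luminescence was normalized with no-cell wells as full cytotoxicity and DMSO as baseline.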

HACAT [5] = assay: as above; conditions: MCC and control cell lines, CellTiter-Glo viability, 72 h; at 44.8 µM (top of the series) unless noted
How it was run: as §3

HEK293T = assay: as above; conditions: MCC and control cell lines, CellTiter-Glo viability, 72 h; at 44.8 µM (top of the series) unless noted
How it was run: as §3

MCC-13 = assay: as above; conditions: MCC and control cell lines, CellTiter-Glo viability, 72 h; series mostly up to 46 µM
How it was run: as §3

MCC-26 = assay: as above; conditions: MCC and control cell lines, CellTiter-Glo viability, 72 h; series mostly up to 46 µM
How it was run: as §3

MKL-1 = assay: as above; conditions: MCC and control cell lines, CellTiter-Glo viability, 72 h; series mostly up to 46 µM
How it was run: as §3

MKL-2 = assay: as above; conditions: MCC and control cell lines, CellTiter-Glo viability, 72 h; series mostly up to 46 µM
How it was run: as §3

NIH3T3 [6] = assay: as above; conditions: MCC and control cell lines, CellTiter-Glo viability, 72 h; at 44.8 µM (top of the series) unless noted
How it was run: as §3

UISO = assay: as above; conditions: MCC and control cell lines, CellTiter-Glo viability, 72 h; series mostly up to 46 µM
How it was run: as §3

WaGa = assay: as above; conditions: MCC and control cell lines, CellTiter-Glo viability, 72 h; series mostly up to 46 µM
How it was run: as §3

C33A = assay: Primary qHTS to identify gynecologic anti-cancer compounds using libraries of approved drugs and bioactive compounds (AID 1345084); conditions: Gynecologic cancer cell panel viability, ATPlite luminescence, 48 h; series mostly up to 57.5 µM; also: % is scaled to controls: 0 for no effect and ±100 for the full control effect; nearly all actives have a fitted effect of over 55% in size
How it was run: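 Five-concentration response, 48 h; readout is ATP-driven luciferase luminescence.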

O=[N+]([O-])c1ccc([As](=O)(O)O)cc1
inactive: outcome (CRL-7250 [1]) | outcome (HEK293) | outcome (HaCat [2]) | max response (KB-3-1) -9.29% | outcome (NIH3T3 [3]) | outcome (CRL-7250 [4]) | outcome (HACAT [5]) | outcome (HEK293T) | Potency (MCC-13) | Potency (MCC-26) | Potency (MKL-1) | outcome (NIH3T3 [6]) | Potency (UISO) | Potency (WaGa) | Potency (C33A)
active: Potency (TAB109) 6.31 µM | Potency (TAB113) 7.08 µM | Potency (TAB165) 5.01 µM | Potency (W2) 4.78 µM | Potency (MKL-2) 8.41 µM

O=C(Oc1ccc([N+](=O)[O-])cc1)N1CCN(Cc2cccc(Oc3ccccc3)c2)CC1
inactive: max response (CRL-7250 [1]) -6.9% and 1.64% | max response (HEK293) 1.27% | max response (HaCat [2]) 0.717% and -5.04% | max response (KB-3-1) -6.21% and -13.5% | max response (NIH3T3 [3]) 0.403% | outcome (NIH3T3 [3]) | Potency (MCC-13) | Potency (MKL-1) | Potency (MKL-2) | outcome (NIH3T3 [6]) | Potency (UISO) | Potency (WaGa) | Potency (C33A)

O=C(O)COc1ccccc1
inactive: Potency (TAB109) | Potency (TAB113) | Potency (TAB165) | Potency (W2) | max response (CRL-7250 [1]) 4.33% | max response (HEK293) 2.38% | outcome (HaCat [2]) | max response (KB-3-1) -13.1% | max response (NIH3T3 [3]) -0.908% | outcome (HACAT [5]) | Potency (MCC-13) | Potency (MCC-26) | Potency (MKL-1) | Potency (MKL-2) | Potency (UISO) | Potency (WaGa) | Potency (C33A)

Oc1ccc2c3c1O[C@H]1c4[nH]c5c(c4C[C@@]4(O)[C@@H](C2)N(CC2CC2)CC[C@]314)C[C@@]1(O)[C@H]2Cc3ccc(O)c4c3[C@@]1(CCN2CC1CC1)[C@H]5O4
inactive: outcome (CRL-7250 [1]) | outcome (HEK293) | max response (HaCat [2]) -0.228% | outcome (KB-3-1) | max response (NIH3T3 [3]) -5.25% | outcome (CRL-7250 [4]) | outcome (HEK293T) | Potency (MCC-13) | Potency (MCC-26) | Potency (MKL-1) | Potency (MKL-2) | Potency (UISO) | Potency (WaGa)

CCOC(=O)c1cncn1[C@H](C)c1ccccc1
inactive: max response (CRL-7250 [1]) 2.73% | outcome (HEK293) | outcome (HaCat [2]) | max response (KB-3-1) 6.23% | outcome (NIH3T3 [3]) | outcome (HACAT [5]) | outcome (HEK293T) | Potency (MCC-13) | Potency (MCC-26) | Potency (MKL-1) | Potency (MKL-2) | outcome (NIH3T3 [6]) | Potency (UISO) | Potency (WaGa)

C[C@]12Cc3cn[nH]c3C[C@@H]1CC[C@@H]1[C@H]2CC[C@@]2(C)[C@H]1CC[C@]2(C)O
inactive: max response (CRL-7250 [1]) 3.97% | max response (HEK293) -21.8% | outcome (HaCat [2]) | max response (KB-3-1) -0.691% | max response (NIH3T3 [3]) -12.4% | outcome (HACAT [5]) | Potency (MCC-13) | Potency (MKL-1) | Potency (MKL-2) | Potency (UISO) | Potency (WaGa)

CCNC(=O)CC1N=C(c2ccc(Cl)cc2)c2cc(OC)ccc2-n2c(C)nnc21 (stereo unspecified)
active: Potency (CRL-7250 [1]) 1.64 µM
inactive: max response (CRL-7250 [1]) -29.2% and -3.83% | max response (HaCat [2]) -4.28% and 0.244% and -23.7% | max response (KB-3-1) -3.15% | outcome (KB-3-1) | max response (NIH3T3 [3]) 4.41% | outcome (NIH3T3 [3]) | outcome (HEK293T) | Potency (MCC-13) | Potency (MCC-26) | Potency (MKL-1) | outcome (NIH3T3 [6]) | Potency (UISO) | Potency (C33A)

Clc1ccccc1C(c1ccccc1)(c1ccccc1)n1cccn1
inactive: outcome (CRL-7250 [1]) | max response (HEK293) -5.51% | max response (HaCat [2]) -3.22% | max response (KB-3-1) 9.15% | outcome (NIH3T3 [3]) | outcome (CRL-7250 [4]) | Potency (MCC-13) | Potency (MKL-1) | Potency (MKL-2) | outcome (NIH3T3 [6]) | Potency (UISO) | Potency (WaGa)

C1CCC(NC2CCCCC2)CC1
inactive: Potency (TAB109) | Potency (TAB113) | Potency (TAB165) | Potency (W2) | outcome (CRL-7250 [1]) | max response (HEK293) 2.36% | max response (HaCat [2]) 3.35% | max response (KB-3-1) 6.25% | max response (NIH3T3 [3]) -2.97% | outcome (CRL-7250 [4]) | Potency (MCC-13) | Potency (MCC-26) | Potency (MKL-1) | Potency (MKL-2) | Potency (UISO) | Potency (WaGa) | Potency (C33A)

CC(=O)Nc1ccc(OC[C@](C)(O)C(=O)Nc2ccc([N+](=O)[O-])c(C(F)(F)F)c2)cc1
inactive: max response (CRL-7250 [1]) -1.8% and -4.07% | max response (HEK293) -11.2% | outcome (HEK293) | max response (HaCat [2]) -8.66% and -10.1% | max response (KB-3-1) -13.4% and 7.92% | max response (NIH3T3 [3]) 2.34% | outcome (NIH3T3 [3]) | outcome (HEK293T) | Potency (MCC-13) | Potency (MCC-26) | Potency (MKL-1) | Potency (MKL-2) | outcome (NIH3T3 [6]) | Potency (UISO) | Potency (WaGa) | Potency (C33A)

COc1cccc2c1[C@]13CCN(CC4CC4)[C@H](C2)[C@]1(OC)CCC(=O)C3
inactive: outcome (CRL-7250 [1]) | outcome (HEK293) | outcome (HaCat [2]) | max response (KB-3-1) 7.72% | max response (NIH3T3 [3]) 3.8% | outcome (CRL-7250 [4]) | outcome (HACAT [5]) | outcome (HEK293T) | Potency (MCC-13) | Potency (MCC-26) | Potency (MKL-1) | Potency (MKL-2) | Potency (UISO) | Potency (WaGa)

CCc1c(C(=O)C(N)=O)c2c(OCC(=O)O)cccc2n1Cc1ccccc1
inactive: max response (CRL-7250 [1]) 2.27% and 4.29% | max response (HEK293) -0.0349% | max response (HaCat [2]) -1.12% and -1.77% | max response (KB-3-1) 9.54% | outcome (KB-3-1) | max response (NIH3T3 [3]) -3.2% | outcome (NIH3T3 [3]) | Potency (MCC-13) | Potency (MCC-26) | Potency (MKL-1) | Potency (MKL-2) | outcome (NIH3T3 [6]) | Potency (UISO) | Potency (WaGa) | Potency (C33A)
